# AmpC inh no detg = blocks E. coli AmpC beta-lactamase in detergent-free assay | Potency, µM (highest dose often 57.1 µM), without a hit: top-dose activity change, negative = inhibition, hits mostly inhibitors | AmpC nitrocefin hydrolysis, absorbance 480 nm, 0.0001% Triton | AID 485341 | actives 0.52% (n = 330,000);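 also: potency is read from the fitted curve at half-maximal effect; plate controls were no compound for no effect and no enzyme for full effect; nearly all actives have a fitted effect of over 20% in size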
# Target sequence (P00811 whole entry, looked up): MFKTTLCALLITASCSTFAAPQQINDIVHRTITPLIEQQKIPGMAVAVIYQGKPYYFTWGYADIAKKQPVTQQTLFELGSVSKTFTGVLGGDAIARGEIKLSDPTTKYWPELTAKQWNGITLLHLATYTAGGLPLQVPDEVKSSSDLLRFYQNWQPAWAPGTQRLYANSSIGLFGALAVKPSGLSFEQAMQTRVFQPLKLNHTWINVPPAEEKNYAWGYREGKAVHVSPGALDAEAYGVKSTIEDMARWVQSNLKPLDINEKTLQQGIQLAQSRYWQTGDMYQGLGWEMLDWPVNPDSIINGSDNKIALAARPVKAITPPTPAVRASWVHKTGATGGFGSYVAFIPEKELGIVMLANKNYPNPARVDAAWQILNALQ
#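 20 mM phosphate pH 7.0 + 0.01% (detergent screen) or 0.0001% Triton X-100; 5.3 nM AmpC reagent; cpd preinc 15 min RT; nitrocefin (800 uM stock) to start; A480 q20 s × 4 min; Activity was normalised to no-enzyme and no-compound control wells.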
# AMA1 RON2 block = inhibitors of Plasmodium falciparum AMA1-RON2 interaction; AlphaScreen AMA1-biotinylated RON2 peptide binding; Potency, µM (series often up to 58.2 µM), for the others: at the top dose activity change, negative = inhibition, usual class: inhibitors; actives 0.2% (n = 360,000);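 also: potency is read from the fitted curve at half-maximal effect; 0% = vehicle wells and -100% = peptide control; nearly all actives have a fitted effect of over 45% in size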
#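 AMA1 (3D7) with his tag at 25 nM final met compounds first, then biotinylated RON2 peptide at 25 nM; detection used donor plus acceptor beads, 10 µg/mL apiece, read by AlphaScreen after 30 min at room temperature.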
# SARS PLP yeast = SARS-CoV PLP inhibition in yeast; S. cerevisiae expressing SARS-CoV PLpro, growth rescue; actives 0.19% (n = 330,000); Potency, µM (highest dose often 32.9 µM), inactives show top-dose activity, positive = growth rescue, most hits filed as activators; AID 485353; calls by dose curve; also: potency is read from the fitted curve at half-maximal effect; 0% is about no effect; nearly all actives have a fitted effect of over 55% in size
# CHX counter = counter-screen for Shiga toxin inhibitors: cycloheximide protein synthesis inhibition; max response, %; actives 12% (n = 300,000); cell reporter, cycloheximide protein synthesis inhibition counterscreen; in the data active = max response mostly above about 13%, no sharp cut-off; inactive = mostly below about 14%; also: read at 38.3 µM for the half of the compounds with a filed dose; 0% is about no effect
# AmpC detergent = inhibitors of E. coli AmpC beta-lactamase with detergent. Potency, µM (doses to about 114 µM), inactives show top-dose activity change, negative = inhibition, hits mostly inhibitors. P00811. actives 0.041% (n = 370,000). AmpC hydrolysis of nitrocefin, absorbance 480 nm, 0.01% Triton;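 also: potency is read from the fitted curve at half-maximal effect; 0% = no-compound wells and -100% = no-enzyme wells; nearly all actives have a fitted effect of over 25% in size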
#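 AmpC (5.3 nM in the dispensed reagent) in 20 mM phosphate pH 7.0 with 0.01% (detergent screen) or 0.0001% Triton X-100 was preincubated with compounds for 15 min at room temperature. Nitrocefin was then added from an 800 uM solution, and hydrolysis was followed at 480 nm.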
# Shiga inhibitor = blocks Shiga toxin action in Vero cells; Vero cells, Shiga toxin protein synthesis inhibition reporter; inhibition, % at 38.7 µM; actives 9.2% (n = 290,000); AID 2315; in the data active = inhibition mostly above about 28%, no sharp cut-off; inactive = mostly below about 43%; also: 0% is about no effect
# Starred values were filed as active, the others as inactive; u = inconclusive; x = no result given; [ ] = another dose, or the depositor's remark. This excerpt belongs to a sample that is enriched for hits. Unless noted, calls follow the shape of the dose curve; as a rule, active = well fitted curve in the direction sought with a large enough effect; inconclusive = small, poorly fitted or top-dose-only effect, or another doubt; inactive = no such curve, though single readings can be large; an effect the other way counts as inactive or inconclusive.
SMILES,AmpC inh no detg,AMA1 RON2 block,SARS PLP yeast,CHX counter,AmpC detergent,Shiga inhibitor
C=CCN1N=C(/C=C/c2ccc(C)cc2)CCC1=O,39%,0%,-1%,35*,2%,92*
Cc1ccccc1NC(=O)COc1ccc2oc3c(c2c1)CCCC3,x,x,x,x,14%,x
O=C1CCCN2N=C(SCC(=O)Nc3cccc(Cl)c3)SC2=N1,-20%,2%,-1%,2,-9%,-5
Cc1ccc(C)c(NC(=S)NNC(=O)c2cc3c(s2)CCC(C)C3)c1 (stereo not given),-37%,18%,u,-1,-4%,-8
Cc1ccc(-c2cc(C(=O)N/N=C/c3c[nH]c4ccccc34)n[nH]2)o1,-46%,31%,-5%,17*,-8%,-1
Cc1nc(CS(=O)(=O)c2ccccc2)cc(Sc2ccccc2Cl)n1,u,-2%,-2%,38*,4%,105*
COc1ccccc1NS(=O)(=O)c1cccc(C(=O)N/N=C/c2cn(-c3ccccc3)nc2-c2ccccc2)c1,-17%,1%,14%,8,1%,7
O=C(CCCn1c(=S)[nH]c2ccsc2c1=O)Nc1ccc2c(c1)OCCO2,-15%[11.4 µM],77%,1%,39*,-14%,98*
Cc1csc(SCc2c(C(=O)O)oc3ccccc23)n1,-23%,31%,4%,-3,-10%,2
COc1ccc2occ(C(=O)c3ccccc3)c2c1,-29%,19%,-1%,38*,-14%,66*
CC(C)(C)NC(=O)/C=C/c1cccs1,-15%,-2%,-7%,17*,u,22
COc1cc(NC(=O)COc2cccc(OC)c2)cc(OC)c1,-38%,-1%,2%,9,-11%,-1
CCn1c(C)nnc1SCC(=O)Nc1nccs1,-30%,21%,1%,-5,-9%,-4
CCn1nc(C(=O)N[C@@H](CCSC)c2nc3ccccc3[nH]2)c2ccccc2c1=O,35%,1%,3%,25*,8%,23
COc1cc2cnc(CCO[C@H]3CCCCO3)cc2cc1OC,-1%,8%,4%,x,x,x
O=C(Nc1cccc2ccccc12)c1ccc([N+](=O)[O-])cc1,-15%,-5%,2%,14*,2%,21
COc1ccc(Nc2nnc(SCC(=O)N(CC(C)C)C3CCS(=O)(=O)C3)s2)cc1 (stereo not given),x,0%,x,x,x,x
O=[N+]([O-])c1ccc(COc2ccccc2/C=N/O)cc1,-15%,-1%,8%,45*,-4%,90*
C/C(=N\Nc1nccnc1Cl)c1ccc(Cl)c(Cl)c1,2%,5%,-3%,29*,u,x
O=C/C(=C\Nc1ccc(Br)cc1)c1nc2ccccc2o1,-35%,11%,1%,-4,0%,4
Cc1ccc(S(=O)(=O)/N=C2\C=C(Nc3cccc(C(=O)O)c3)C(=O)c3ccccc32)c(C)c1,-11%,u,0%,24*,4%,64*
Cn1ncc([N+](=O)[O-])c1C(=O)Nc1ccc2c(c1)OCCO2,-13%,12%,0%,33*,-7%,54*
CCOC(=O)Cc1nnc(NC(=O)Nc2ccccc2)s1,-46%,-2%,-2%,16,-14%,31
Cc1ccc(-c2cc(C(=O)N/N=C/c3ccccc3O)n[nH]2)o1,-40%,53%,22%,34*,0%,60*
CC(NC(=O)Cc1ccccc1[N+](=O)[O-])c1ccccc1 (stereo not given),-6%,x,12%,-1,u,-15
O=S(=O)(c1ccccc1)c1nc(-c2ccco2)oc1SCc1ccc(F)cc1,x,x,x,x,-7%,x
Cc1nn(Cc2ccc(F)cc2)c(Cl)c1/C=N/NC(=O)c1ccccc1,-20%,2%,0%,18*,5%,39
O=C(COC(=O)c1ccc(CO)cc1)Nc1ccc2ccccc2c1,-9%,-1%,-2%,x,-18%,x
CCOc1ccc(N(CC(=O)Nc2ccc(Cl)cc2)S(C)(=O)=O)cc1,x,0%,x,x,x,x
